# Rows were chosen to be rich in hits. Some 3.8% of all compounds tested hit in one or more screens of this group.
# Mtb hypoxia rep: PubChem AID 1159583. M. tuberculosis hypoxia-regulated fluorescent reporter, fluorescence. fluorescence inhibition, % (no concentration beside the values). 0.1% of 300,000 active; in the data active = fluorescence inhibition mostly above about 23%, no sharp cut-off; inactive = mostly below about 17%
# GDH-TPI counter: GDH-TPI coupling enzyme inhibitors, primary screen, artefact control for M. tuberculosis FBA inhibitor project, biochemical, absorbance, full deck; GDH-TPI coupled enzyme counterscreen, NADH absorbance; inhibition, % at 4.8 µM; 1.2% of 360,000 active; in the data active = inhibition above about 30%;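 also: 0% = DMSO wells and 100% = wells lacking the enzyme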
# PrPC TRFRET: inhibitors of human cell surface prion protein PrPC, primary screen, cell-based, TR-FRET; AID 720596, 2013; Major prion protein (Homo sapiens), P04156; TR-FRET read-out; 0.43% of 370,000 active; inhibition, % at 13.8 µM; in the data active = inhibition above about 24%; also: 0% = median of the test wells and 100% = reference compound wells
# FBA Mtb inh: Mtb FBA enzyme inhibitors, primary screen, biochemical, fluorescence, strain H37Rv; purified M. tuberculosis FBA, fluorescence read-out; Fructose-bisphosphate aldolase (Mycobacterium tuberculosis (strain ATCC 25618 / H37Rv)), …; 2.3% of 360,000 active; inhibition, % at 1 µM; AID 588726, 2011; in the data active = inhibition above about 27%;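 also: 0% = vehicle and 100% = reference inhibitor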
# Target sequence (P9WQA3 whole entry, looked up): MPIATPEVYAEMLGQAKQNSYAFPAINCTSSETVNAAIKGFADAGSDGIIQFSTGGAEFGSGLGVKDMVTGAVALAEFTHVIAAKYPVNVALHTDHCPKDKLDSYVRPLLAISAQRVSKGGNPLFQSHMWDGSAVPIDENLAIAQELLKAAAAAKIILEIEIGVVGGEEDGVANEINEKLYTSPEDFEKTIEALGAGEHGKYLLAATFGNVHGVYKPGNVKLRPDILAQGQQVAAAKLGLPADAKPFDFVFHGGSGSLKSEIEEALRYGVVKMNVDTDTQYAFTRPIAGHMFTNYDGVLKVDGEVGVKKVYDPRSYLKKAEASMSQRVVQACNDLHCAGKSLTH
# PrP 5UTR inh: inhibition of PrP 5' UTR reporter expression | AID 488862, 2010 | inhibition, % (no concentration beside the values) | 0.35% of 340,000 active | cell-based PrP 5' UTR mRNA reporter, plate reader; in the data active = inhibition above about 52%; also: 0 = median of the neutral control wells
# Yp Topo-I inh: Yersinia pestis topoisomerase I inhibitors, primary screen, biochemical, cleavage product accumulation, plate reader, single point; DNA topoisomerase I (Yersinia pestis CO92); Y. pestis Topo-I cleavage product accumulation; activity, % at 10 µM; 0.064% of 360,000 active; in the data active = activity above about 50%, passing the limit was not always enough
# * = called active by the depositor; / = no result given; + = active, no number; ! = repeats disagree.
SMILES,Mtb hypoxia rep,GDH-TPI counter,PrPC TRFRET,FBA Mtb inh,PrP 5UTR inh,Yp Topo-I inh
O=c1[nH]c2ccc(Cl)cc2c(O)c1-c1ccccc1,7.9,-4.2,-0.7,34.4*,-3.4,-2.7
N=c1c(C(=O)NCCc2ccccc2)cc2c(=O)n3ccccc3nc2n1CCCN1CCOCC1,17.8,11.5,-28.9,145.5*,5.7,-3.4
O=C(c1ccco1)N1N=C(c2cccs2)CC1c1ccc(F)cc1 (stereo unspecified),11.5,20.6,6.2,1.4,-21.3,16.6
COc1ccc(C2CC(c3ccccc3)=NN2c2ccc(S(N)(=O)=O)cc2)cc1 (stereo unspecified),16.7,10.7,1.1,+,-15.2,18.8
Cn1c(=O)c(N=O)c(N)n(Cc2ccccc2)c1=S,-3.7,31.7*,-8.3,-1.1,-29.8,-6.0
CC(=O)Nc1ccc(S(=O)(=O)Nc2nc3ccccc3nc2Nc2ccc(N)cc2)cc1,0.7,31.2*,-3.3,8.2,6.5,4.2
O=C(N/N=C/C=C\c1ccco1)c1ccccn1,/,35.5*,-5.3,-3.2,-28.3,-7.5
Cc1csc(NC(=O)c2cc(=O)[nH]c3ccc(S(=O)(=O)N4CCOCC4)cc23)n1,4.4,5.7,-11.4,45.9*,-31.8,-14.4
CCOCCCn1c(=N)c(C(=O)NCc2ccc3c(c2)OCO3)cc2c(=O)n3ccccc3nc21,/,/,-41.8,/,/,/
CC(C)(C)OC(=O)N(CCc1ccccc1)Cc1ccc(OCc2cccc(NC(=O)/C=C/c3ccccc3)c2)cc1,/,36.5*,11.6,1.9,-19.6,-0.4
Cc1ccc(-c2nnc(-c3cccc4ccccc34)o2)cc1,19.8,16.2,-5.6,3.0,-61.6,-4.3
Oc1ccc(C=NN2CCOCC2)c(O)c1O,7.1,/,/,/,/,/
Cc1cccc(C(=O)Nc2ccc(C(=O)N/N=C/c3ccc(C)o3)cc2)c1,/,40.8*,6.5,-3.0,-15.3,-6.4
O=C(Nc1nc2ccccc2n1CCN1CCOCC1)c1ccc(COc2ccccc2Br)o1,0.9,13.7,-8.2,4.0,-17.3,31.9
Clc1cc2c(cc1C=NNc1nc(N3CCOCC3)nc(N3CCOCC3)n1)OCO2,10.8,/,/,/,/,/
COc1ccc(Nc2ncnc3ccc(Br)cc23)cc1OC,11.6,8.1,/,-2.0,5.0,1.6
COc1cc(C2/C(=C(\O)c3ccc4c(c3)OCCO4)C(=O)C(=O)N2Cc2ccco2)cc(OC)c1OC (stereo unspecified),3.5,32.0*,-9.9,0.0,2.6,-3.8
COc1cc(C=NNC(=O)CCOc2ccccc2C)cc(Br)c1O,0.7,/,/,/,/,/
COC(=O)C1CC1C(NC(=O)c1ccccc1)c1ccccc1 (stereo unspecified),6.9,/,/,/,/,/
CCCCOC(=O)COc1cc(C)cc2oc(=O)c3c(c12)CCC3,8.0,0.5,2.2,8.2,-15.6,-0.3
NC(=O)c1ccc2nc(-c3ccccc3)c(-c3ccccc3)nc2c1,12.2,23.0,-0.8,14.6,-26.2,1.3
CCCCN1C=C(C(=O)OC)C(c2ccccc2Cl)C(C(=O)OC)=C1,8.2,-2.2,-6.5,171.2*,-17.3,-3.2
COc1ccc(/C=C/C(=O)Nc2ccc(C)c(S(=O)(=O)N3CCOCC3)c2)cc1,/,32.7*,12.2,1.6,-4.9,5.1
O=[N+]([O-])c1ccc(Cl)c(S(=O)(=O)N=C(c2ccccc2)N2CCOCC2)c1,4.6,/,/,/,/,/
CC(C)(C)c1ccc(/C=C2/SC(N3CCCC3)=NC2=O)cc1,21.1,36.9*,-16.3,-1.2,-5.0,32.3
SMILES,Mtb hypoxia rep,GDH-TPI counter,PrPC TRFRET,FBA Mtb inh,PrP 5UTR inh,Yp Topo-I inh
CC(=O)Nc1ccc2c(CN3C(=O)NC(C)(c4ccc(C)cc4)C3=O)cc(=O)oc2c1 (stereo unspecified),-3.9,7.0,0.4,132.0*,1.6,-0.3
O=C(CC1CC=CCC(Cc2ccc(F)cc2)C(=O)OCCNC1=O)NC(CO)Cc1ccccc1 (stereo unspecified),15.5,/,/,/,/,/
Cc1ccc(NC(=O)C(C#N)=Cc2cc(C)n(-c3ccc(N4CCOCC4)c([N+](=O)[O-])c3)c2C)c(C)c1,3.1,/,/,/,/,/
CC1(C)Cc2c(sc(N=CN3CCOCC3)c2C#N)C(C)(C)N1,-6.5,/,/,/,/,/
COc1ccccc1NC(=S)N/N=C/c1ccc(O)cc1,/,32.8*,-1.5,2.8,-60.1,-10.0
N#C/C(=C\c1cccs1)c1nc2ccccc2[nH]1,-0.7,28.7,0.9,-3.4,-61.5,5.5
O=C(NCc1cc(C(F)(F)F)ccc1Cl)c1cccc2c1C(=O)c1ccc(N3CCC(N4CCCCC4)CC3)cc1S2(=O)=O,/,9.0,46.2*,-4.5,/,15.5
O=C(O)/C(=C\c1cccs1)c1ccccc1,7.9,3.2,3.8,-0.5,-8.4,3.4
Cc1cc(=O)oc2c(CN3CCCC3)c(O)ccc12,10.5,19.3,14.3,+,-30.2,7.8
O=C(c1ccco1)N1N=C(c2cccs2)CC1c1cc([N+](=O)[O-])ccc1O (stereo unspecified),-4.0,45.4*,-10.6,-4.2,-13.5,-16.1
COc1cccc(C=NNC(=O)c2cc3cc([N+](=O)[O-])ccc3s2)c1O,7.0,/,/,/,/,/
Cc1ccc(/C=C/C(=O)OCn2nnc3ccccc3c2=O)o1,11.5,34.0*,-7.1,0.8,-4.5,12.3
COc1c2ccccc2nc2ccccc12,8.6,11.1,2.7,143.4*,-19.3,1.0
COC(=O)c1cnn(-c2ccc(F)cc2F)c1C=NNC(N)=S,1.2,/,/,/,/,/
COc1ccc(/C=C/C(=O)O/N=C(\N)c2ccccn2)cc1OC,7.1,44.5*,-5.2,4.0,-63.3,0.4
Cc1c(C)c2c(OCC(=O)N3CCC[C@H]3C(=O)O)cc3c(c2oc1=O)CCC(C)(C)O3,/,13.2,-8.5,+,-34.2,-1.3
CSc1nc(NCCCN(C)C)c2c3c(sc2n1)CN(C)CC3,/,/,2.3,/,/,/
COc1ccc(-c2nc3cnccn3c2NCc2ccccc2)cc1SC1CCCCC1,-3.5,-7.7,/,20.2,-18.2,0.0
Cc1cc2cc(CCNS(C)(=O)=O)c(=O)[nH]c2cc1C,/,10.1,5.6,3.2,-17.0,-0.4
COc1ccc(OC)c(C(O)=CC(=O)C(=O)Nc2ccccc2OC)c1,6.5,/,/,/,/,/
COC(=O)c1ccnc(C=NO)c1,11.8,/,/,/,/,/
O=C(Nc1ccc2c(c1)OCCO2)c1ccc(Br)c(S(=O)(=O)N2CCOCC2)c1,1.8,36.2*,13.2,-5.1,3.2,-6.4
COc1ccc(C2CC(=O)C=C(c3cc(C)ccc3OC)C2)cc1 (stereo unspecified),9.5,/,/,/,/,/
CC(=O)NC(Cc1c[nH]c2ccccc12)C(=O)NN=Cc1ccccc1 (stereo unspecified),9.4,/,/,/,/,/
O=C(O)CCN1C(=O)/C(=C\c2ccncc2)SC1=S,37.6*,1.6,12.4,0.3,-19.8,0.6
O=C1Nc2ccccc2C1=Nc1ccc2[nH]c3ccccc3c2c1,/,17.9,-2.2,40.9*,-12.1,-33.9
